Results published in PubChem BioAssay AID485297 (National Center for Advancing Translational Sciences (NCATS), 2010).
Out of some 320,000 compounds screened, about 9,100 (2.8%) were called active. Inconclusive results (about 3%) are left out. The call rests on the fitted dose curve; in most records, active means well fitted activation curve with a large enough effect; inconclusive means small, poorly fitted or top-dose-only effect; inactive means no such curve, though single readings can be large or run the other way. What follows is part of a selection rich in actives, with near analogues and random picks from the rest.

assay: qHTS Assay for Rab9 Promoter Activators; details: Huh7 Rab9 promoter-luciferase reporter, luminescence, 24 h; series mostly up to 9.22 µM; activation, negative = inhibition: at the top concentration; further: nearly all actives have a fitted effect of over 60% in size; on activation, negative = inhibition: % of control where 0% means no effect
Outline: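 Huh7 cells stably carrying Rab9 promoter–luciferase reporter, plated 1500 cells/well, compound added after 2 h and incubated 24 h at 37 °C; luciferase luminescence then read after 10 min with detection reagent.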
Potency means the concentration at half of the fitted maximal effect.

activation, negative = inhibition, inactive:
O=C(NCCN1CCOCC1)c1cccc(S(=O)(=O)Nc2ccc(F)cc2)c1 -3.93%
Cc1cc(C)nc(NC(=O)/C=C/c2ccc(Cl)cc2)n1 15.4%
COc1ccc(/C=N/OCC(=O)N(Cc2ccccc2)c2ccccc2C(=O)O)cc1 -2.72%
Cc1ccc2oc(=O)c3cnn(CC(=O)N(Cc4ccco4)C4CCCCC4)c3c2c1 1.23%
O=C(CSc1nc2[nH]c(=O)[nH]c(=O)c2s1)Nc1cccc(F)c1 1.4%
CC1CCCC(C)N1C(=O)COC(=O)COc1ccccc1C#N (centres undefined) 1.16%
COc1ccccc1P(=O)(c1ccccc1)c1ccccc1NC(C)=O (centres undefined) -1.37%
Cc1cc(C)n2nc(C(=O)OCC(=O)N(C)CC(=O)Nc3ccc(F)cc3)nc2n1 -4.64%
C=CCn1c(C)cc(C2=NNC(=NCC)SC2)c1C -38.6%
COC(=O)C1=CN(c2ccc(F)c(F)c2)C=C(C(=O)OC)C1c1ccc([N+](=O)[O-])cc1 -1.11%
Cc1cc(C)c(S(=O)(=O)N2CCC(C(=O)OCc3c(C)noc3C)CC2)c(C)c1 2.51%
COc1ccc(C(=O)OC(C)C(=O)NC2CCCC2)cc1S(=O)(=O)N1CCOCC1 (centres undefined) -1.33%
O=C(CNC(=O)c1ccccc1Br)NNC(=O)c1cccs1 -0.728%
O=C(COc1ccccc1O)NC1CCCC1 -6.06%
Cc1ccc(NC(=O)CCN2C(=O)c3ccccc3C2=O)cc1C 6.61%
Cc1ccc(C(=O)OCC(=O)Nc2ccc(Cl)cn2)cc1S(=O)(=O)N1CCOCC1 -2.58%
Clc1ccc(Cc2nnc(-c3cccs3)o2)cc1 23.6%
O=c1ccc(S(=O)(=O)N2CCCC2)cn1Cc1nc(-c2ccccc2)no1 -5.62%
CC(NC(=O)c1ccco1)C(=O)Nc1nc(-c2ccccn2)cs1 (centres undefined) 9.64%
COc1ccc(/C=N\NC(=O)c2sc(N)nc2C)cc1OC 1.81%
O=C(CSc1nc2ccc([N+](=O)[O-])cc2[nH]1)c1ccc(Cl)cc1 7.31%
Cc1nc(N2CCCCC2)sc1C=O -3.8%
CCOC(=O)c1c(C)[nH]c(C(=O)NCCN2CCOCC2)c1C -1.3%
Cc1ccc(S(=O)(=O)NCCC(=O)NCc2ccc(Cl)cc2)cc1C -1.24%
CCOC(=O)[C@H]1[C@H]2COc3ccc(C)cc3[C@@H]2N2C(=O)CN(Cc3ccc(F)cc3)C(=O)[C@@]12C 2.24%
CCCn1c(N)c(N(CCOC)C(=O)C2CCCC2)c(=O)[nH]c1=O 0.7%
Cc1ccc(C(=O)/C=C/Nc2ccc(S(=O)(=O)Nc3onc(C)c3C)cc2)cc1 2.91%
CCCCN1C(=O)C(=O)N(CC(=O)Nc2cccc(C(C)=O)c2)C1=O -1.65%
CC1(C)CC(=O)C=C(c2cccc3c2Oc2ccccc2S3)C1 -4.78%
CCN(CC(=O)Nc1ccc(C)c(S(=O)(=O)N(C)C)c1)Cc1ccccc1 2.23%
CCOc1ccc(C(=O)Nc2ccncc2)cc1 24.6%
Cc1ccc(F)cc1NC(=O)CSCc1c(C)noc1C -11.3%
CN(C)c1cc2c(Nc3ccc4c(cnn4Cc4ccccc4)c3)ncnc2cn1 -30.6% [at 46.1 µM]
CCOCCCn1c(SCC(=O)Nc2cc(OC)ccc2OC)nc2ccccc2c1=O -1.67%
CC(=O)Nc1ccc(S(=O)(=O)Nc2nc(-c3ccc(C(C)(C)C)cc3)cs2)cc1 -2.13%
O=C(Nc1cccnc1Oc1ncnc2cc(Cl)ccc12)c1ccc(F)cc1 -0.405%
COc1cc(C(C)=O)ccc1OC(C)C(=O)Nc1ccc(S(=O)(=O)N2CCCC2)cc1 (centres undefined) -8.76%
Oc1ccc(CN2CCN(c3ncccn3)CC2)cc1 9.57%
COc1cc(C(=O)NCC2(c3ccccc3)CCCC2)ccc1OC(C)C -3.81%
C/C(=N\NC(=O)C(N)=O)c1ccc2c(c1)OCCO2 14.6%
Cc1cccc(NC(=O)CN2CCN(CC(=O)NCC3(N4CCCCC4)CCCCC3)CC2)c1C -5.48%
CCc1nc(SCC(=O)NNC(=O)c2ccc(C)cc2)c2ccccc2n1 -0.467%
Cc1cc(C)c(C#N)c(SCC(=O)N(CC(C)C)C2CCS(=O)(=O)C2)n1 (centres undefined) -8.44%
COc1ccccc1C(=O)Nc1ccc(C)c(S(=O)(=O)N2CCCCC2)c1 -2.68%

Potency, active:
COc1cccc(OCCOc2cccc(/C=N/n3cnnc3)c2)c1 2.82 µM
CSc1nc2ccc(NC(=O)c3c(F)cccc3F)cc2s1 3.55 µM
Cc1ccc2nc(-c3ccc(SCC(=O)Nc4cc(C)on4)nc3)[nH]c2c1 3.98 µM
CCc1ccc(NC2Nc3cc(C)nn3S2)cc1 (centres undefined) 3.55 µM
Cc1ccccc1Nc1nc(N)nc(CSc2ccccc2)n1 1.41 µM
O=C(CSc1nc2ccccc2[nH]1)c1cccs1 2 µM
COc1ccc(-c2csc(Cc3nc(O)cs3)n2)cc1 1 µM
COc1ccc(-c2nc(-c3ccccc3)no2)c(OC)c1 3.98 µM
CN(C)c1ccnc2sc(C(=O)c3ccccc3)c(N)c12 2.82 µM
CN(Cc1ccccc1)C(=O)COc1ccccc1 2.24 µM
